Test results from the supplement of paper PMC8975748.
Where a name gives a salt, the structure may show the parent alone. ± gives the standard deviation of the averaged measurements.

What was measured:
[1] = tested on: Saccharomyces cerevisiae BY4741 SeMeCo community; assay: mean cell size (pixel area) (pixels); higher = larger cells; conditions: 10 µM; 24 h; SM minimal medium
Method in brief: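 Mean cell pixel area per well was measured in a four-plasmid fluorescent community of Saccharomyces cerevisiae BY4741, where every plasmid complements one auxotrophy and carries a fluorescent marker. Cells from an overnight preculture at OD600 = 1.0 were diluted to OD600 = 0.3 and dispensed at 70 µl into 384-well plates acoustically predosed with drug to a final 10 µM in SM medium. Incubation lasted 24 h, followed by paraformaldehyde fixation, automated confocal imaging and analysis in Harmony. Reported figures are averaged over 3 replicates. Same SeMeCo high-content imaging drug screen: Selleck FDA-approved drugs at 10 µM, 24 h in SM medium, 384-well plates, 3 replicates.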

[2] = tested on: Saccharomyces cerevisiae BY4741 SeMeCo community; assay: z-score of subpopulation abundance vs DMSO median, subpopulation auxotrophic for M; higher = larger share of this subpopulation than in DMSO controls; conditions: 10 µM; 24 h; SM minimal medium; subpopulation (auxotrophy): M
Method in brief: (§1)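 Subpopulation abundance was reported as a z-score against the median of vehicle wells. The Saccharomyces cerevisiae BY4741 community, carrying four plasmids that each restored one auxotrophy and encoded a distinct fluorescent protein, was grown 24 h in minimal SM medium in 384-well plates holding library drugs at 10 µM final. Cells were paraformaldehyde-fixed and imaged by automated confocal microscopy, with single-auxotroph fluorescent strains used for thresholds and autofluorescence correction.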

[3] = tested on: Saccharomyces cerevisiae BY4741 SeMeCo community; assay: z-score of subpopulation abundance vs DMSO median, subpopulation auxotrophic for H; higher = larger share of this subpopulation than in DMSO controls; conditions: 10 µM; 24 h; SM minimal medium; subpopulation (auxotrophy): H
Method in brief: as §1

[4] = tested on: Saccharomyces cerevisiae BY4741 SeMeCo community; assay: z-score of subpopulation abundance vs DMSO median, subpopulation auxotrophic for LU; higher = larger share of this subpopulation than in DMSO controls; conditions: 10 µM; 24 h; SM minimal medium; subpopulation (auxotrophy): LU
Method in brief: as §1

[5] = tested on: Saccharomyces cerevisiae BY4741 SeMeCo community; assay: z-score of subpopulation abundance vs DMSO median, subpopulation auxotrophic for HM; higher = larger share of this subpopulation than in DMSO controls; conditions: 10 µM; 24 h; SM minimal medium; subpopulation (auxotrophy): HM
Method in brief: as §1

[6] = tested on: Saccharomyces cerevisiae BY4741 SeMeCo community; assay: z-score of subpopulation abundance vs DMSO median, subpopulation auxotrophic for HU; higher = larger share of this subpopulation than in DMSO controls; conditions: 10 µM; 24 h; SM minimal medium; subpopulation (auxotrophy): HU
Method in brief: as §1

[7] = tested on: Saccharomyces cerevisiae BY4741 SeMeCo community; assay: z-score of subpopulation abundance vs DMSO median, subpopulation auxotrophic for UM; higher = larger share of this subpopulation than in DMSO controls; conditions: 10 µM; 24 h; SM minimal medium; subpopulation (auxotrophy): UM
Method in brief: as §1

[8] = tested on: Saccharomyces cerevisiae BY4741 SeMeCo community; assay: z-score of subpopulation abundance vs DMSO median, subpopulation auxotrophic for HL; higher = larger share of this subpopulation than in DMSO controls; conditions: 10 µM; 24 h; SM minimal medium; subpopulation (auxotrophy): HL
Method in brief: as §1

[9] = tested on: Saccharomyces cerevisiae BY4741 SeMeCo community; assay: z-score of subpopulation abundance vs DMSO median, subpopulation auxotrophic for HLU; higher = larger share of this subpopulation than in DMSO controls; conditions: 10 µM; 24 h; SM minimal medium; subpopulation (auxotrophy): HLU
Method in brief: as §1

[10] = tested on: Saccharomyces cerevisiae BY4741 SeMeCo community; assay: z-score of subpopulation abundance vs DMSO median, subpopulation auxotrophic for HLM; higher = larger share of this subpopulation than in DMSO controls; conditions: 10 µM; 24 h; SM minimal medium; subpopulation (auxotrophy): HLM
Method in brief: as §1

[11] = tested on: Saccharomyces cerevisiae BY4741 SeMeCo community; assay: z-score of subpopulation abundance vs DMSO median, subpopulation auxotrophic for HUM; higher = larger share of this subpopulation than in DMSO controls; conditions: 10 µM; 24 h; SM minimal medium; subpopulation (auxotrophy): HUM
Method in brief: as §1

[12] = tested on: Saccharomyces cerevisiae BY4741 SeMeCo community; assay: z-score of subpopulation abundance vs DMSO median, subpopulation auxotrophic for LUM; higher = larger share of this subpopulation than in DMSO controls; conditions: 10 µM; 24 h; SM minimal medium; subpopulation (auxotrophy): LUM
Method in brief: as §1

[13] = tested on: Saccharomyces cerevisiae BY4741 SeMeCo community; assay: z-score of prototroph abundance vs DMSO median; higher = larger share of this subpopulation than in DMSO controls; conditions: 10 µM; 24 h; SM minimal medium; subpopulation (auxotrophy): Prototroph
Method in brief: as §1

[14] = tested on: Saccharomyces cerevisiae BY4741 SeMeCo community; assay: z-score of subpopulation abundance vs DMSO median, subpopulation auxotrophic for U; higher = larger share of this subpopulation than in DMSO controls; conditions: 10 µM; 24 h; SM minimal medium; subpopulation (auxotrophy): U
Method in brief: as §1

[15] = tested on: Saccharomyces cerevisiae BY4741 SeMeCo community; assay: z-score of subpopulation abundance vs DMSO median, subpopulation auxotrophic for LM; higher = larger share of this subpopulation than in DMSO controls; conditions: 10 µM; 24 h; SM minimal medium; subpopulation (auxotrophy): LM
Method in brief: as §1

[16] = tested on: Saccharomyces cerevisiae BY4741 SeMeCo community; assay: z-score of subpopulation abundance vs DMSO median, subpopulation auxotrophic for HLUM; higher = larger share of this subpopulation than in DMSO controls; conditions: 10 µM; 24 h; SM minimal medium; subpopulation (auxotrophy): HLUM
Method in brief: as §1

| Compound | mean cell size [1] | z-score of subpopulation abundance [2] | z-score of subpopulation abundance [3] | z-score of subpopulation abundance [4] | z-score of subpopulation abundance [5] | z-score of subpopulation abundance [6] | z-score of subpopulation abundance [7] | z-score of subpopulation abundance [8] | z-score of subpopulation abundance [9] | z-score of subpopulation abundance [10] | z-score of subpopulation abundance [11] | z-score of subpopulation abundance [12] | z-score of prototroph abundance [13] | z-score of subpopulation abundance [14] | z-score of subpopulation abundance [15] | z-score of subpopulation abundance [16] |
| --- | --- | --- | --- | --- | --- | --- | --- | --- | --- | --- | --- | --- | --- | --- | --- | --- |
| CCOc1ccc(NC(C)=O)cc1 [Phenacetin] | 12.6 ± 0.17 | 0.1 | 0.23 | 0.1 | 0.08 | 0.77 | 0.96 | -0.01 | 0.79 | 0.8 | 1.17 | -0.17 |  |  |  |  |
| CO/N=C(\C(=O)N[C@@H]1C(=O)N2C(C(=O)O)=CCS[C@H]12)c1csc(N)n1 [Ceftizoxime sodium] |  | 1.04 | -1.54 | -0.54 | -0.06 | -0.68 | 0.12 | -0.66 | -0.33 | -0.22 | 0.09 | -1.27 | 0.46 | -0.03 | -0.65 | -0.48 |
| COC(=O)C1=C(C)NC(C)=C(C(=O)OC)C1c1ccccc1[N+](=O)[O-] [Nifedipine] | 12.5 ± 0.2 | 0.13 | 0.64 | 0.14 | -0.14 | -0.68 | 0.26 | -0.95 | 1.29 | 0.5 | -0.1 | 0.34 | -0.35 |  | 0.48 | 1.1 |
| CC(=O)Oc1ccccc1C(=O)O [Aspirin] | 12.5 ± 0.23 | 1.14 | 0.67 | 0.01 | -0.38 |  |  | 0.18 | -0.85 | 0.21 | -0.14 | -0.25 | -0.19 | -0.25 | 0.16 |  |
| COCCCN1CCC(NC(=O)c2cc(Cl)c(N)c3c2OCC3)CC1 [Prucalopride] |  | 0.21 | -0.52 | 0.77 |  | 0.16 | 0.57 | -0.99 | -0.6 | 0.6 | 0.36 | -0.29 | -0.29 |  | -0.04 | -0.34 |
| CNCCC(Oc1ccc(C(F)(F)F)cc1)c1ccccc1 (stereo unspecified) [Fluoxetine HCl] | 12.4 ± 0.14 | 0.18 | -0.47 | 0.51 | -0.49 |  | 0.29 | -0.68 | 0.27 | -0.31 | -0.15 |  |  |  | 0 | 0.65 |
| CCC(C)(C)c1ccc(CC(C)CN2C[C@@H](C)O[C@@H](C)C2)cc1 (stereo partly specified) [Amorolfine HCl] | 12 ± 0.35 | 9.64 | 8.59 | -0.63 | 8.92 | 5.04 | 10 | 1.91 | 2.33 | 10.3 | 6 | 3.94 | -9.52 | 1.83 | -0.63 |  |
| C[C@]1(Cn2ccnn2)[C@H](C(=O)O)N2C(=O)C[C@H]2S1(=O)=O [Tazobactam] | 12.4 ± 0.26 | -0.32 | -1.1 | 0.66 | -0.74 | 0.31 | 0.66 | -0.38 | 0.12 | -0.56 | -0.01 | 0.22 | -0.17 | 0.75 | -0.39 |  |
| Cc1cccc(Nc2ccccc2C(=O)O)c1C [Mefenamic Acid] | 12.4 ± 0.21 | 0.15 | -0.41 | -0.62 |  | 0.29 | -0.74 | 0.24 | -0.38 | -0.42 | -0.64 | -0.45 | 0.48 |  | 0.12 | -0.2 |
| Nc1c2c(nc3ccccc13)CCCC2 [Tacrine hydrochloride hydrate] |  | 0.5 | -0.99 | 0.3 | -0.01 | -0.42 | 0.92 | -0.15 | 0.33 | 0.56 | 0.1 | 0.71 | -0.22 |  |  | 0.45 |
| NC(=N\CCCCCC/N=C(N)/N=C(\N)Nc1ccc(Cl)cc1)/N=C(\N)Nc1ccc(Cl)cc1 [Chlorhexidine diacetate] | 11.5 ± 0.11 | -2.47 |  | -1.43 | -1.35 | -0.08 | -1.2 | 1.03 | 1.21 | 1.2 | -0.61 | 1.19 | 1.46 | -0.99 |  | 2.97 |
| NC[C@H]1O[C@H](O[C@H]2[C@H](O)[C@@H](O[C@H]3O[C@H](CO)[C@@H](O)[C@H](N)[C@H]3O)[C@H](N)C[C@@H]2N)[C@H](N)C[C@@H]1O [Tobramycin] | 11.72 ± 0.043 | 0.73 |  | -0.02 | -0.2 | 0 | 0.54 | -0.46 | -0.41 | -1.18 | 0.03 | -0.69 | 0.02 | 0.79 | -0.17 |  |
| Cc1ncc([N+](=O)[O-])n1CCOC(=O)c1ccccc1 [Metronidazole Benzoate] |  | -0.51 | -1.17 | -1.05 | 0.12 | -1 |  | -0.69 | -1.28 | -0.79 | -0.37 |  | 0.95 | -0.16 |  | -0.51 |
| Nc1ccc(S(=O)(=O)c2ccc(N)cc2)cc1 [Dapson] | 12.5 ± 0.26 | 0.68 | 0.61 | 0.91 | 0.93 | 0.31 | 0.45 | 0.32 | 0.22 | -0.14 | 0.6 | 0.92 | -0.54 |  | 0.51 |  |
